Data on 40 compounds can be found in PubChem BioAssay (NCI).

About 83,000 compounds went through this panel and 20% of them were active in at least one assay; those are over-represented in the sample as a whole.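 Negative percent growth values reflect cell death: -40 means 40% of the cells present at the start died, and -100 means all died.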 Values without a mark were called inactive. Activity calls are given as the source filed them. The calls were made as follows: active = growth percent below 10; inactive = the rest.

This test concerns MDA-MB-468 breast. As to the kind of experiment: NCI-60 one-dose screen, 48 h (100 = growth as untreated, 0 = no growth, -100 = all killed). Conditions: 10 µM unless noted.
Regarding `Cc1nc(Nc2ccc(NC(=S)Nc3ccccc3)cc2)c2ccccc2n1`, the growth was 109%. Then `CCc1[nH]nc(-c2ccc(OC)cc2)c1-c1ccccc1OCCN(CC)CC`, with 87.8%; and `COc1cc(-c2nc3sccn3c2-c2ccnc(S(C)(=O)=O)n2)ccc1F`, with 72.3%. `CCCCCCCCCc1cc[n+](CC(=O)c2ccc([N+](=O)[O-])cc2)cc1`: the growth is -18.6% (active). Next, `C#CCOc1cccc(-c2ncc3cc(NC(=O)CCl)ccc3n2)c1`: -60.6% (active); `C[C@H]1[C@H](C)CC[C@]2(C(=O)NCC#CCN3CCN(C)CC3)CC[C@]3(C)C(=CC[C@@H]4[C@@]5(C)Cc6c([nH]c7ccccc67)C(C)(C)[C@@H]5CC[C@]43C)[C@H]12`: 90.1%. Turning to `Cc1[nH]n(C(=S)Nc2nc3cc(Cl)c(F)cc3s2)c(=O)c1N=Nc1ccc(F)c(Cl)c1`, the growth was 114%. Next, `CCN1CCN(Cc2ccc(NC(=O)c3cccc(C#Cc4cccc5[nH]nc(N)c45)c3)cc2C(F)(F)F)CC1`: -30.6% (active); `Nc1cccc(C(=O)Nc2ccc3c(O)c(N=Nc4ccc(N=Nc5ccc(S(=O)(=O)O)cc5)cc4)c(S(=O)(=O)O)cc3c2)c1`: 113%; `O=C1Nc2ccc(Cl)cc2/C1=C/c1ccc(OCC(=O)c2ccc(Br)cc2)cc1`: 111%. Then `Cc1cc(N2CCOCC2)nc(N(CCNc2ccnc3cc(Cl)ccc23)Cc2cccs2)n1`, with -15.2% (active); and `NC(N)=N/N=C/c1ccc(Cl)cc1`, with 44%; and `CCN1CCN(C(=O)[C@]23CCC(C)(C)C[C@@H]2C2=CC[C@@H]4[C@@]5(C)CCC(=O)C(C)(C)[C@@H]5CC[C@@]4(C)[C@]2(C)CC3)CC1`, with 30.5%. Next, `COc1cc2nc(Nc3cccc(C(=O)O)c3)nc(N)c2cc1OC`: 108%; `COc1ccc(C2N(c3cc(OC)c(OC)c(OC)c3)C(=O)C2(F)F)cc1F` (stereo not given): 44.5%. `O=[N+]([O-])c1ccc2[nH]c3nccc(NCc4cccc(Cl)c4)c3c2c1`: the growth was 69%. For the compound `O=C1c2ccccc2C23C(=C(c4cncnc4)c4ccccc42)CCCN13` (stereo not given), the growth is 93.3%. Next, `CCCCCCNC(=O)Oc1ccc(/C(=C(\C)c2ccc(Cl)cc2)c2ccc(OCCN3CCCCC3)cc2)cc1`: 25.1%. Next, `Cc1c(C(=O)NC(Cc2ccccc2)C(O)C(=O)NCc2ccc(F)cc2)[nH]c2ccccc2c1=O` (stereo not given): 99.4%; `O=[N+]([O-])c1ccc(-c2nc(N(CCO)CCO)c3ccccc3n2)o1`: -73.5% (active). Next, `c1cc(C2CCCCC2)ccc1-c1cnc2nonc2n1`: 2.69% (active). Regarding `C=CCNCCC#N`, the growth was 98.1%. Then `Clc1ccccc1C(c1ccccc1)(c1ccccc1)n1ccnc1`, with 2.94% (active); and `CN(C)c1ccc(N=Cc2ccc(N3CCOCC3)cc2)cc1`, with 57.5%. Then `NC(N)=NN=C(c1ccccc1)c1ccccc1`, with -31.3% (active). Turning to `CC1=CC(=O)CC(C)(C)[C@@]1(O)/C=C/[C@@H](C)O`, the growth was 72.9%. Then `CS(=O)(=O)c1ccc(C(=O)Nc2ccc(Cl)c(-c3ccccn3)c2)c(Cl)c1`, with 3.59% (active).

For the compound `CC1OC(n2c3ccccc3c3c4c(c5c6ccccc6[nH]c5c32)C(=O)N(CCN2CCCC2)C4=O)CC(O)C1O` (stereo not given), the growth is 26.2%.

With `Clc1cc(Br)ccc1-c1ccc(CNCC2CCNCC2)o1`, the growth is 21.2%.

With `COc1nc(/C=C\Nc2ccc3c(c2)OCCOCCOCCOCCO3)nc(OC)n1`, the growth is 108%.

In the case of `O=C(NC(=S)N1CC=CCC1)c1ccccc1`, the growth was 121%. Next, `CC(C)[N+]1(C)C2CC[C@@H]1CC(OC(=O)C(CO)c1ccccc1)C2` (stereo not given in full): 109%. Take `COc1ccc(C2Nc3c(c(C(C)(C)C)nn3-c3ccccc3)C(=O)CS2)cc1` (stereo not given): the growth was 112%. Then `Clc1ccc2nc(CI)c(CI)nc2c1`, with 55.6%. Then `COc1cc2c(cc1OC)-c1cc(OC)c(OC)cc1C(CN(C)C)C2` (stereo not given), with 66.4% [100 µM]; and `CCOc1ccc(Nc2nc3c(s2)C(=O)c2ccccc2C3=O)cc1`, with 68.8%; and `CC(C)(C)c1ccc(S(=O)(=O)Oc2ccc(NC(=O)C3CCCCC3)cc2)cc1`, with 28.2%.

Turning to `CCOc1ccc2c(c1)CC[C@@H]1[C@@H]2CC[C@]2(C)[C@@H](O)[C@@H](O)C[C@@H]12`, the growth was 87.5%.

In the case of `CC1(C)C(=O)/C(=C\c2ccccn2)C[C@]2(C)[C@H]3CC[C@@H]4[C@@H](C(=O)/C=C/c5ccccn5)CC[C@@]4(C)[C@]3(C)CC[C@@H]12`, the growth is -50.6% (active).

For the compound `O=C1Nc2cc(Cl)ccc2/C1=C\c1c(-c2ccc(F)cc2)nc2ccccn12`, the growth was -7.93% (active).
